For eight compounds, growth results are on record in PubChem BioAssay (NCI).

About 83,000 compounds went through this panel and 20% of them were active in at least one assay; those are over-represented in the sample as a whole.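 A percent growth of 40 corresponds to 60% growth inhibition; 0 means no net growth; -100 means all cells died. Active threshold: below 10.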 Active and inactive are the calls of the source.

Some test systems named below: NCI-H23 lung; NCI-H226 lung; NCI-H322M lung; HOP-62 NSCLC; NCI-H460 lung; HOP-92 NSCLC; NCI-H522 lung; A549/ATCC NSCLC; 786-0 renal; COLO 205 colon; DU-145 prostate; K-562 leukemia; MALME-3M melanoma; MDA-MB-231 breast; RXF 393 renal; SF-268 CNS; SF-295 CNS; SF-539 CNS; UACC-257 melanoma; M14 melanoma.
Common to all, as to assay: NCI-60 one-dose screen, 48 h (100 = growth as untreated, 0 = no growth, -100 = all killed)
What all share (conditions): 10 µM unless noted

For the compound `COc1ccc2[nH]c(=O)c(CSc3ccccc3Nc3nccc(-c4ccc5c(c4)OCO5)n3)cc2c1`, the growth is 94.9% (inactive) in the test with NCI-H23 lung; 76.1% (inactive) with NCI-H226 lung; 92.5% (inactive) in the test with NCI-H322M lung; 94.1% (inactive) with HOP-62 NSCLC; 83.5% (inactive) in the test with NCI-H460 lung; 90.3% (inactive) with HOP-92 NSCLC. Also, the growth with NCI-H522 lung is 66.1% (inactive); in the test on A549/ATCC NSCLC it was 76.3% (inactive); in the test on 786-0 renal, 90.1% (inactive); with COLO 205 colon, 101% (inactive); in the test with DU-145 prostate it was 78.4% (inactive); with K-562 leukemia, 52.7% (inactive). The growth with MALME-3M melanoma was 99.4% (inactive); in the test with MDA-MB-231 breast it was 93.7% (inactive); with RXF 393 renal, 79.7% (inactive); in the test on SF-268 CNS, 73.4% (inactive); with SF-295 CNS, 104% (inactive); with SF-539 CNS it was 95% (inactive). Also, the growth is 96.6% (inactive) in the test on UACC-257 melanoma and 91.5% (inactive) in the test with M14 melanoma.

For the compound `COc1ccc2c(c1)C(Sc1ccc(Br)cc1)c1c(nc(N)c(C#N)c1N)O2` (stereo not given), the growth in the test with NCI-H23 lung was 79.1% (inactive); in the test on NCI-H226 lung, 83.1% (inactive); in the test on NCI-H322M lung, 84.2% (inactive); in the test on HOP-62 NSCLC it was 93.7% (inactive); with NCI-H460 lung, 82.4% (inactive); in the test with HOP-92 NSCLC it was 111% (inactive). In addition, the growth is 77.1% (inactive) in the test on NCI-H522 lung; 89.7% (inactive) in the test with A549/ATCC NSCLC; 83% (inactive) with 786-0 renal; 90% (inactive) in the test on COLO 205 colon; 95.4% (inactive) with DU-145 prostate; 69.1% (inactive) in the test with K-562 leukemia. Moreover, the growth with MALME-3M melanoma was 85.2% (inactive); with MDA-MB-231 breast, 79.2% (inactive); with RXF 393 renal, 67.6% (inactive); with SF-268 CNS, 75.2% (inactive); with SF-295 CNS, 81.1% (inactive); in the test with SF-539 CNS, 88.8% (inactive). The growth in the test on UACC-257 melanoma is 103% (inactive); with M14 melanoma, 85.6% (inactive).

Turning to `O=C(NN1C(=O)/C(=C/C=C/c2ccc([N+](=O)[O-])o2)SC1=S)c1ccncc1`, the growth in the test with NCI-H23 lung was -88.8% (active); in the test with NCI-H226 lung, -52.7% (active); with NCI-H322M lung, -16.3% (active); in the test with HOP-62 NSCLC, -97.5% (active); with NCI-H460 lung, -53.6% (active); in the test with HOP-92 NSCLC, -85.1% (active). The growth in the test on NCI-H522 lung was -83.8% (active); in the test with A549/ATCC NSCLC it was -34.7% (active); in the test with 786-0 renal, -79.9% (active); with COLO 205 colon, -96.9% (active); with DU-145 prostate, -95% (active); in the test on K-562 leukemia, 3.03% (active). The growth is -91.7% (active) in the test on MALME-3M melanoma; -96.5% (active) with MDA-MB-231 breast; -93.6% (active) in the test on RXF 393 renal; -75.7% (active) with SF-268 CNS; -82.8% (active) in the test on SF-295 CNS; -100% (active) in the test on SF-539 CNS. Besides, the growth in the test with UACC-257 melanoma is -86.7% (active); in the test on M14 melanoma, -67.9% (active).

With `CCOc1ccccc1NC(=O)N/C(N)=N/c1nc2ccccc2s1`, the growth with NCI-H23 lung is 12.6% (inactive); in the test on NCI-H226 lung it was 33.9% (inactive); with NCI-H322M lung, 35.9% (inactive); in the test on HOP-62 NSCLC, 33.6% (inactive); in the test on NCI-H460 lung, 6.47% (active); in the test with HOP-92 NSCLC, -13.4% (active). The growth is -39.8% (active) in the test with NCI-H522 lung; 13.6% (inactive) in the test on A549/ATCC NSCLC; 12.9% (inactive) in the test on 786-0 renal; -78.1% (active) with COLO 205 colon; -4% (active) in the test on DU-145 prostate; 10.1% (inactive) in the test on K-562 leukemia. Moreover, the growth is 42% (inactive) in the test on MALME-3M melanoma; 0.962% (active) with MDA-MB-231 breast; 48.7% (inactive) in the test with RXF 393 renal; 27.3% (inactive) in the test on SF-268 CNS; 3.78% (active) in the test on SF-295 CNS; -27.7% (active) in the test with SF-539 CNS. Moreover, the growth was 52.2% (inactive) in the test on UACC-257 melanoma and 13.4% (inactive) in the test on M14 melanoma.

Turning to `COc1c(B(O)O)cc(F)cc1-c1nc2c(F)cc3[nH]ncc3c2c2c1CCCC2`, the growth is 5.45% (active) with NCI-H23 lung; 4.1% (active) in the test with NCI-H226 lung; 12.6% (inactive) with NCI-H322M lung; 16.8% (inactive) with HOP-62 NSCLC; 2.44% (active) with NCI-H460 lung; 17.2% (inactive) with HOP-92 NSCLC. The growth in the test with NCI-H522 lung is 5.36% (active); in the test on A549/ATCC NSCLC, 2.51% (active); in the test on 786-0 renal, 29.2% (inactive); in the test on COLO 205 colon, -16% (active); in the test with DU-145 prostate it was 14.6% (inactive); with K-562 leukemia, 38.8% (inactive). Besides, the growth in the test on MALME-3M melanoma was 50.9% (inactive); in the test on MDA-MB-231 breast it was 3.96% (active); with RXF 393 renal, -45.4% (active); with SF-268 CNS, 30.3% (inactive); with SF-295 CNS, 15.2% (inactive); in the test on SF-539 CNS it was -44% (active). Besides, the growth with UACC-257 melanoma was 40% (inactive); in the test with M14 melanoma it was 38.2% (inactive).

As for `Clc1ccc(CNc2nc(SCCN3CCOCC3)nc3c2cnn3CC(Cl)c2ccc(Br)cc2)cc1` (stereo not given), the growth is 49.4% (inactive) in the test on NCI-H23 lung; 62.6% (inactive) with NCI-H226 lung; 83.8% (inactive) with NCI-H322M lung; 58.6% (inactive) with HOP-62 NSCLC; 25.1% (inactive) with NCI-H460 lung; 48% (inactive) in the test with HOP-92 NSCLC. Moreover, the growth in the test with NCI-H522 lung is 48.5% (inactive); in the test with A549/ATCC NSCLC, 23.4% (inactive); in the test on 786-0 renal, 39.6% (inactive); in the test with COLO 205 colon, 5.78% (active); in the test on DU-145 prostate, 57.1% (inactive); in the test with K-562 leukemia, 7.71% (active). In addition, the growth is 1.86% (active) with MALME-3M melanoma; 44.1% (inactive) with MDA-MB-231 breast; 51.1% (inactive) with RXF 393 renal; 49.3% (inactive) with SF-268 CNS; 14.3% (inactive) with SF-295 CNS; 27.4% (inactive) in the test on SF-539 CNS. Moreover, the growth with UACC-257 melanoma was 33.2% (inactive); in the test on M14 melanoma it was 37.2% (inactive).

With `NS(=O)(=O)c1ccc(Nc2nc(N/N=C/c3cc(Br)c(O)c(Br)c3)nc(Nc3ccccc3)n2)cc1`, the growth in the test with NCI-H23 lung was 27.7% (inactive); in the test with NCI-H226 lung, 54.7% (inactive); in the test on NCI-H322M lung, 37.6% (inactive); in the test with HOP-62 NSCLC, 27% (inactive); in the test on NCI-H460 lung it was 99.8% (inactive); in the test with HOP-92 NSCLC, -4.41% (active). The growth is 49.4% (inactive) in the test on NCI-H522 lung; 97.6% (inactive) with A549/ATCC NSCLC; 25.1% (inactive) in the test with 786-0 renal; 88% (inactive) in the test on COLO 205 colon; 50.6% (inactive) in the test with DU-145 prostate; 14.3% (inactive) in the test with K-562 leukemia. The growth in the test with MALME-3M melanoma is 42% (inactive); in the test on MDA-MB-231 breast, -0.169% (active); in the test on RXF 393 renal it was 54% (inactive); in the test on SF-268 CNS, 21% (inactive); in the test with SF-295 CNS it was 43.8% (inactive); with SF-539 CNS, -25.8% (active). For the same compound, the values for the growth with UACC-257 melanoma and in the test on M14 melanoma were 97.4% (inactive) and 59.4% (inactive), respectively.

For the compound `Cc1oc(-c2ccccc2)nc1CN[C@@H]1C[C@@H]2C[C@H]([C@H]1C)C2(C)C`, the growth was -30% (active) with NCI-H23 lung; -29.8% (active) in the test on NCI-H226 lung; 57.9% (inactive) in the test on NCI-H322M lung; 75% (inactive) in the test on HOP-62 NSCLC; 4.28% (active) with NCI-H460 lung; -11.4% (active) in the test with HOP-92 NSCLC. Moreover, the growth in the test with NCI-H522 lung was 30.8% (inactive); in the test with A549/ATCC NSCLC, 50.9% (inactive); with 786-0 renal it was 21.8% (inactive); in the test with COLO 205 colon, -69.3% (active); in the test on DU-145 prostate, 65.5% (inactive); in the test with K-562 leukemia it was 11.6% (inactive). The growth is -61.7% (active) in the test with MALME-3M melanoma; 35.2% (inactive) with MDA-MB-231 breast; -78.7% (active) with RXF 393 renal; 80.8% (inactive) with SF-268 CNS; 11% (inactive) in the test with SF-295 CNS; 14.8% (inactive) in the test with SF-539 CNS. Further, the growth in the test on UACC-257 melanoma was 8.4% (active); in the test with M14 melanoma, -63.1% (active).
